7 sequences from the supplement of paper PMC6555819 can be followed below.

Holding throughout (experiment): PBM binding z-score (relative to random genomic background probes); higher = stronger binding; sequences stand for … in GC…GCGATTGACAGCGTAGAATGAAGG
Test [1] deals with FXR:RXRa (NR concentration 270 nM, RXRa partner concentration 90 nM). A digest of the protocol: (§1)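 Random background probes are the reference for binding z-scores. These scores derive from regression-normalized fluorescence on custom Agilent 4×180K protein-binding microarrays incubated 1 h with ligand-free nuclear receptor dimers. Binding was detected with antibodies against each partner (one per run).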

In test [2] the test system is LXRa:RXRa (NR concentration 270 nM, RXRa partner concentration 90 nM). In short, it runs like this:
as §1

The subject of test [3] is LXRa homodimer (NR concentration 270 nM). A digest of the protocol:
as §1

Test [4] deals with LXRb:RXRa (NR concentration 270 nM, RXRa partner concentration 90 nM). In short, it runs like this: as §1
The subject of test [5] is LXRb homodimer (NR concentration 270 nM). A digest of the protocol:
as §1

Test [6] concerns PPARa:RXRa (NR concentration 270 nM, RXRa partner concentration 90 nM). A digest of the protocol: as §1
Test [7] deals with PPARg:RXRa (NR concentration 180 nM, RXRa partner concentration 90 nM). In short, it runs like this:
as §1

The subject of test [8] is PPARg:RXRa 270nM:90nM, anti-RXR (NR concentration 270 nM, RXRa partner concentration 90 nM). A digest of the protocol: as §1
Test [9] concerns PPARg:RXRa 30nM:10nM, anti-RXR (NR concentration 30 nM, RXRa partner concentration 10 nM). In short, it runs like this: as §1
The test system of test [10] is PPARg:RXRa 90nM:30nM, anti-RXR (NR concentration 90 nM, RXRa partner concentration 30 nM). In short, it runs like this:
as §1

The subject of test [11] is PPARg:RXRa DBDmut IVT, anti-RXR (DBD mutation: RXRa K156A/R161A, NR concentration 270 nM, RXRa partner concentration 90 nM). In short, it runs like this:
as §1

Test [12] relates to PPARg:RXRa IVT, anti-PPARg (NR concentration 270 nM, RXRa partner concentration 90 nM). A digest of the protocol: as §1
Test [13] concerns PPARg DBDmut:RXRa IVT, anti-PPARg (DBD mutation: PPARg1 K132A/R137A, NR concentration 270 nM, RXRa partner concentration 90 nM). In short, it runs like this: as §1
For test [14], the system named is PPARg DBDmut IVT, anti-PPARg (DBD mutation: PPARg1 K132A/R137A, NR concentration 270 nM). A digest of the protocol:
as §1

The test system of test [15] is PPARg homodimer (NR concentration 180 nM). A digest of the protocol: as §1
The test system of test [16] is PXR:RXRa (NR concentration 270 nM, RXRa partner concentration 90 nM). In short, it runs like this: as §1
In test [17] the test system is PXR homodimer (NR concentration 270 nM). In short, it runs like this: as §1
The subject of test [18] is RARa:RXR (NR concentration 270 nM, RXRa partner concentration 90 nM). In short, it runs like this:
as §1

For test [19], the system named is RARa homodimer (NR concentration 270 nM). A digest of the protocol: as §1
Test [20] concerns RARb:RXRa (NR concentration 270 nM, RXRa partner concentration 90 nM). A digest of the protocol:
as §1

For the sequence CCAGACAGGTGAGAAAGTAACTCAGCCTCGATTA, the PBM binding z-score in test [1] was -0.0524; in test [2] it was 0.0409; in [3], 0.0347; in test [4] it was 0.0309; in test [5], -0.167; in test [6] it was 0.206. Besides, the PBM binding z-score was 0.1 in [7]; -0.203 in test [8]; -0.427 in [9]; -0.273 in [10]; 0.811 in [11]; 0.252 in test [12]. The PBM binding z-score in test [13] was -0.222; in test [14], -0.131; in [15], 0.452; in [16], -0.35; in test [17], 0.307; in test [18], 0.117. Further, the PBM binding z-score amounted to 0.86 in test [19] and 0.141 in test [20].

Turning to TATACAGAGTCAAAGGCCAGAGTACGAATGTCGA, the PBM binding z-score turned out to be 0.1 in [1]; 0.487 in test [2]; 0.0394 in [3]; 0.0721 in [4]; 0.0425 in test [5]; 1.1 in test [6]. In addition, the PBM binding z-score in test [7] is 2.17; in test [8] it was 2.98; in test [9] it was 1.53; in test [10] it was 2.73; in [11], -0.677; in test [12], 0.809. Further, the PBM binding z-score in test [13] stood at 0.657; in test [14], 0.798; in [15] it was 0.172; in test [16], 0.3; in [17] it was 0.152; in [18] it was 0.733. In addition, the PBM binding z-score in [19] is -0.267; in test [20], 1.19.

In the case of TTAGACAGGTGAAGGTAACTCAGGTACGCAGTCG, the PBM binding z-score is 0.437 in test [1]; 1.75 in test [2]; -0.26 in test [3]; 0.818 in [4]; -0.0711 in test [5]; 1.07 in test [6]. Also, the PBM binding z-score was determined as 0.825 in test [7]; 1.33 in test [8]; 1.9 in [9]; 1.54 in test [10]; 1.15 in test [11]; 1.49 in test [12]. In addition, the PBM binding z-score in test [13] was 1.36; in test [14], 0.841; in test [15] it was 0.811; in test [16] it was 0.344; in [17] it was -0.00345; in test [18], 0.387. Also, the PBM binding z-score worked out at 0.607 in test [19] and 0.951 in [20].

As for CGTCCAAGGTCAGCAGGTTAGTGAAAGCGACGTG, the PBM binding z-score was 4.92 in test [1]; 3.23 in test [2]; -0.206 in test [3]; 2.36 in [4]; -0.346 in test [5]; 4.15 in test [6]. Also, the PBM binding z-score in [7] was 2.77; in test [8], 3.33; in test [9], 0.363; in test [10] it was 1.88; in test [11], 2.23; in [12] it was 2.41. In addition, the PBM binding z-score was -0.261 in [13]; -0.686 in test [14]; 3.19 in test [15]; 2.75 in test [16]; 0.49 in [17]; 3.24 in test [18]. Besides, the PBM binding z-score in test [19] amounted to 0.634; in [20], 4.85.

Take AGCCAAAGTTCATCTAGGTAACGTAAGATATGCT: the PBM binding z-score in [1] was determined as 6.68; in test [2], 6.25; in test [3], 5.31; in test [4] it was 3.78; in test [5] it was 1.41; in test [6], 4.86. Besides, the PBM binding z-score worked out at 5.36 in test [7]; 5.53 in [8]; 2.27 in test [9]; 4.72 in test [10]; 0.587 in test [11]; 3.45 in test [12]. In addition, the PBM binding z-score amounted to 1.13 in [13]; 0.579 in test [14]; 3.87 in [15]; 5.16 in [16]; 6.7 in test [17]; 3.87 in test [18]. In addition, the PBM binding z-score in test [19] worked out at 2.24; in [20], 4.94.

AGAATGAGGTTACCAAAGAGCAGGGAAACGCTTG: the PBM binding z-score in test [1] was 1.71; in test [2], 5.78; in test [3] it was -0.463; in test [4], 2.41; in test [5], -0.39; in test [6], 3.05. For the same sequence, the PBM binding z-score was 2.22 in test [7]; 2.47 in [8]; 0.623 in test [9]; 1.44 in [10]; 3.47 in test [11]; 2.96 in [12]. The PBM binding z-score in test [13] was 0.794; in test [14], -0.0129; in test [15] it was 0.046; in [16], 1.05; in test [17], -0.21; in test [18], 1.71. Also, the PBM binding z-score is -0.396 in [19] and 2 in [20].

Consider CGTCCAAGATCAGAGAGGTCAGTGAATGCCGAGT, for which the PBM binding z-score came to 1.64 in [1]; 2 in test [2]; 1.44 in test [3]; 1.92 in test [4]; 0.00137 in [5]; 2.52 in [6]. For the same sequence, the PBM binding z-score came to 0.376 in [7]; 0.581 in test [8]; 0.00146 in test [9]; 0.0792 in test [10]; 0.179 in test [11]; 0.0749 in test [12]. Also, the PBM binding z-score in test [13] is -0.351; in [14] it was -0.769; in [15], 2.69; in test [16] it was 3.22; in test [17], 2.06; in test [18], 3.09. Moreover, the PBM binding z-score was found to be 1.49 in [19] and 2.95 in [20].
